# Bioassay records as filed in PubChem BioAssay.
# Shown are actives, neighbours in structure and some others; about 1.9% of the full set was active somewhere.
# MLLE-PAM2 inh: blocks PAM2 peptide binding to the PABP1 MLLE domain; inhibition, % at 20 µM; GST-MLLE / FITC-PAM2 fluorescence polarization; P11940; 0.36% of 360,000 active; in the data active = inhibition above about 35%, passing the limit was not always enough;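 also: plate controls were DMSO wells with GST-MLLE for no effect and wells lacking GST-MLLE protein for full effect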
# eIF4E-4G inh: eIF4E/eIF4G interaction inhibition in translation initiation | P63073+Q04637 | AID 782 | 0.37% of 220,000 active | TR-FRET eIF4E-eIF4GI(517-606) binding, 2 h | inhibition, % at 21.7 µM;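 active = inhibition above about 30%, limit read from the data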;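 also: 0% = full FRET control wells and 100% = background wells lacking eIF4GI fragment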
# 14-3-3 Bad PPI: disrupts binding of bovine 14-3-3 zeta to phospho-Bad peptide; P63103; TR-FRET 14-3-3zeta/Dy647-pBad peptide displacement, 1 h; inhibition, % at 21.7 µM; 0.71% of 220,000 active; AID 781;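 active = inhibition above about 70%, limit read from the data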;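 also: 0% = full 14-3-3 plus peptide FRET controls and 100% = background without 14-3-3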
# Target sequence (P63103 whole entry, looked up): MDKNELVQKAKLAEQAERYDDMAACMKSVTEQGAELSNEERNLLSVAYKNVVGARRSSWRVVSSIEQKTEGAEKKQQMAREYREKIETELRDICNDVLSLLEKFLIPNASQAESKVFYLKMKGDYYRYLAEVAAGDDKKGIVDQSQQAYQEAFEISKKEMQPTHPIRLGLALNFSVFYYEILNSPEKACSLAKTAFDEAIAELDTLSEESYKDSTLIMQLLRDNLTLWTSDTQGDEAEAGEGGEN
# PABP FP inh: PABP-poly(A) binding inhibition; 1% of 290,000 active; P11940; PABP-poly(A) RNA binding, fluorescence polarization; calls only at 35 µM;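 also: calls also rest on retests at 20 µM and on dose response follow-up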
# eIF4H inh: inhibitors of RNA binding by human eIF4H; eIF4H fluorescence polarization binding assay; inhibition, % at 35 µM; 0.94% of 290,000 active; AID 2012;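 also: calls also rest on retests at 20 µM and on dose response follow-up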
# * marks the source's active call; other numbers are inactive results; i = inactive; ? = inconclusive; . = no result shown; + = active, no number; ! = not active in a repeat; [ ] = remark or other dose. Unless noted, no rule for the calls is given here.
SMILES,MLLE-PAM2 inh,eIF4E-4G inh,14-3-3 Bad PPI,PABP FP inh,eIF4H inh
COc1ccc2oc(C(=O)OC(C)C(=O)N3C(C)CCCC3C)c(C)c2c1 (centres undefined),-8,.,.,.,.
CN(Cc1ccccc1)CC(O)COc1ccc(CNCCc2ccncc2)cc1 (centres undefined),-16,-4,86*,i,-4
CCCCNC(=O)Oc1c(Br)cc2sc(=O)oc2c1Br,.,3,-4,+,96*
N#CC1=C(N)C(C#N)(C#N)C(c2ccc[nH]2)C2CCCC=C12 (centres undefined),-21,-4,0,?,?
CCn1cc(S(=O)(=O)Nc2cc(F)ccc2C)cn1,4,1,92*,i,6
Cc1nc(NC(N)=S)sc1C(=O)Nc1ccccc1,41*,-2,-4,i,1
COc1ccc(-n2cccc2/C=C2\C(=N)N3N=C(C(C)C)SC3=NC2=O)cc1,-3,4,-2,i,-8
Fc1c(F)c(F)c(N=Cc2ccc3ncccc3c2)c(F)c1F,3,-2,-15,+,0.6*
O=C(Nc1nccs1)C(c1ccccc1)N1CCCCC1 (centres undefined),7,2,-7,i,-2
Cc1cc(S(=O)(=O)NC(C)c2nnc3ccccn23)ccc1Br (centres undefined),15,.,.,.,.
CCc1cc(SC#N)cc(C)c1NC(=O)CCl,40*,-4,-3,i,-4
O=C(O)c1cc(Cl)c2c(c1)[C@@H]1C=CC[C@@H]1[C@H](c1ccc(S(=O)(=O)N3CCOCC3)cc1)N2,24,5,3,+,74*
CCN(c1ccccc1)S(=O)(=O)c1cc(C(=O)O)ccc1C,-12,5,-2,+,53*
CC(Oc1cccc(Cl)c1)C(=O)N(C)CC(=O)Nc1ccc(N2CCOCC2)cc1 (centres undefined),-12,.,.,.,.
COc1ccc(-c2nc(CC(=O)O)cs2)cc1,-6,3,0,i,0
CCOC(=O)CNc1nnc(SCC(=O)OCC)[nH]c1=O,46*,5,-9,i,0
C[n+]1ccccc1/C=C/c1ccc(F)c(F)c1,-125,.,.,.,.
O=c1c(O)cccc2cc(O)c(O)c(O)c12,38*,61*,94*,+,102*
Cc1nnc(SCC(=O)NC2CCCCC2)n1N,-12,.,.,.,.
COCCn1c(=N)c(C(=O)NCc2ccco2)cc2c(=O)n3cc(C)ccc3nc21,69*,0,-9,i,107*
COC(=O)Nc1ccc(SCC(=O)c2cccc([N+](=O)[O-])c2)cc1,42*,.,.,i,-3
NC(=O)N1c2ccccc2CC(=O)c2ccccc21,61*,2,-1,+!,71*!
CC(=O)N(CCc1ccccc1C)Cc1cc2ccc(C)cc2[nH]c1=O,-16,.,.,i,-10
CCN1C(=O)C(c2ccc(O)cc2)(c2ccc(O)cc2)c2ccccc21,-9,1,94*,i,-4
CCCCc1nnc(NC(=O)C(C)Sc2nc(O)c(Cc3ccccc3)c(=O)[nH]2)s1 (centres undefined),10,1,-6,i,3
SMILES,MLLE-PAM2 inh,eIF4E-4G inh,14-3-3 Bad PPI,PABP FP inh,eIF4H inh
COc1ccc(CNS(=O)(=O)c2cn(C)c(=O)n(C)c2=O)cc1,7,.,.,i,-2
COc1ccc([C@@H]2C[C@H]3CN(Cc4ccccc4OC)C(=O)[C@]34CCCN24)cc1C,-23,-2,-8,+,52*
CC(O)/C=C/c1ccc2ccccc2n1 (centres undefined),38*,3,-12,i,1
CC(C)(C)NC(=O)CSc1nccn1Cc1ccccc1,-65,-2,-7,+,68*
CCOc1ccc(NC(=O)c2cc3ccccc3cc2OC)cc1,-7,.,.,i,-7
COCCCN1C(=O)C(CC(=O)NC(c2ccccc2)c2ccccc2)CC(C(=O)N(C(C)C)C(C)C)=C1C (centres undefined),3,.,.,.,.
COc1ccc(/C=N/N2C(=O)C3C4C=CC(CC4)C3C2=O)c(OC)c1 (centres undefined),7,13,5,i,81
O=C1NN(c2ccccc2)C(=O)/C1=C/c1ccc(-c2ccc(C(=O)O)cc2)o1,-20,.,.,+,68*
O=C(CS(=O)(=O)Cc1ccccc1)NCc1ccccc1Cl,5,.,.,i,-23
CC(=O)c1ccc(OCCCC(=O)NC2=NCCS2)cc1,39*,-4,2,i,7
O=c1cc(-c2ccccc2)oc2cc(O)c(O)c(O)c12,-2,.,.,.,.
CCN(CC)S(=O)(=O)c1cccc(C(=O)N/N=C2\CC(=O)CC(C)(C)C2)c1,-26,3,-5,i,9
Cc1cc(C)c2c(N)c(C(=O)NC3CCCC3)sc2n1,16,1,-8,+,+
O=C(Cn1c2ccccc2c(=O)c2ccccc21)N/N=C/c1ccc(N2CCCC2)c([N+](=O)[O-])c1,-9,29,98*[fluorescence artefact?],i,35
CC(C)=CCc1cc(-c2oc3cc(O)cc(O)c3c(=O)c2O)ccc1O,-2,.,.,.,.
COc1cc(C(=O)N[C@H](C(=O)NC(C)C23CC4CC(CC(C4)C2)C3)C(C)C)cc(OC)c1OC (some centres undefined),-8,4,-1,i,2
CCc1nc(SCC(=O)c2ccccc2)c2ccccc2n1,41*,-3,-9,i,4
Cc1ccc(NCc2cccnc2)cc1,5,7,71*,i,117
CSc1ccc(/C=C(\C#N)C(=O)Nc2cccc(C)c2)cc1,-6,-2,12,i,-3
Cc1nnc(SCC(=O)NCc2ccco2)[nH]c1=O,13,-1,-8,+,57*
O=C1CC(c2ccccc2)Cc2nc3nc(C(F)(F)F)nn3cc21 (centres undefined),14,-5,-4,+,92*
CC(=O)c1ccc(NC(=O)C2=CC(c3ccco3)=NS(=O)(=O)N2C)cc1,7,.,.,i,4
C=CCOc1ccc(C[C@H](N)C(=O)NC[C@H]2O[C@@H](n3cc(C)c(=O)[nH]c3=O)C[C@@H]2O)cc1,2,.,.,.,.
O=C1NC(=O)/C(=C/c2cccc3ccccc23)S1,8,.,.,i,-1
O=C(O)c1cc(N2C(=O)C3C4C=CC(C4)C3C2=O)ccc1N1CCOCC1 (centres undefined),-6,2,7,i,3
COc1ccc(C2(CNC(=O)c3ccc(OC)c([N+](=O)[O-])c3)CCCCC2)cc1OC,-7,9,-20,i,-1
O=C(CSc1ncnc2c1oc1ccccc12)Nc1nc2ccccc2s1,-7,3,6,i,0
Nc1cc(Cl)ccc1Oc1ccc(Cl)cc1,7,7,80*,i,4
CC1(C(=O)Nc2cccc(Oc3ccccc3)c2)CCN1Cc1cccc2c1OCO2 (centres undefined),3,.,.,.,.
